Source: PubChem (National Center for Advancing Translational Sciences (NCATS))
In the library only some 8% were active in any assay of this set; here they are far more common.
RORgamma inh: blocks mouse ROR gamma transcriptional activity; Drosophila S2 Gal4-RORgamma UAS-luciferase reporter, 20 h; 5.4% of 310,000 active; Potency, µM (series often up to 53.6 µM), without a hit: top-dose activity change, negative = inhibition, actives largely listed as inhibitors; P51450; AID 2551; also: potency is read from the fitted curve at half-maximal effect; nearly all actives have a fitted effect of over 60% in size
Target sequence (P51450 whole entry, looked up, the tested form may be a part): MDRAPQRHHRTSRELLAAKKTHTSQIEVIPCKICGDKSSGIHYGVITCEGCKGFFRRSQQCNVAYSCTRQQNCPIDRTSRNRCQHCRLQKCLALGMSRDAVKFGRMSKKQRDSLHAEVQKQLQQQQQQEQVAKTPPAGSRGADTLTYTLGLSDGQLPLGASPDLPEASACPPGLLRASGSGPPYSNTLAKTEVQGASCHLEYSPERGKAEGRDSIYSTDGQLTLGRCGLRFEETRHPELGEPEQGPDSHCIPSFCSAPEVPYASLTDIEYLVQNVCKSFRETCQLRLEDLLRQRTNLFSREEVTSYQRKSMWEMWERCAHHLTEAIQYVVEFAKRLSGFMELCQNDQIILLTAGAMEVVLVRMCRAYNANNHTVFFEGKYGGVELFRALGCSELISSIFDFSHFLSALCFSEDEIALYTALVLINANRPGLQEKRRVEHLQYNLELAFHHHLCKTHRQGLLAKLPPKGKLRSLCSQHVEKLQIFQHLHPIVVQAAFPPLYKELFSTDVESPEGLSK
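Read-out: Photinus luciferase luminescence; inhibitors lower reporter signal. Insect Schneider cells with Gal4-ROR gamma fusion under metallothionein promoter, UAS reporter; 700 uM final copper sulfate induction, 20 hr, ambient temperature.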
Gal4-VP16 FLuc: inhibits Gal4-VP16 luciferase reporter, ROR gamma counter-screen; Drosophila S2 Gal4-VP16 UAS-luciferase, luminescence, 20 h; Potency, µM (series often up to 53.6 µM), inactives show at the highest dose activity, negative = inhibition, hits mostly inhibitors; 3.5% of 310,000 active; AID 2546;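 also: Gal4-VP16 expression switched on by copper sulfate through the metallothionein promoter; potency is read from the fitted curve at half-maximal effect; nearly all actives have a fitted effect of over 50% in size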
ELG1 repair inh: blocks ELG1-dependent DNA repair in HEK293T cells | 2.3% of 330,000 active | Potency, µM (top dose mostly 46.1 µM), for the others: at the highest dose activity change, negative = inhibition, most hits filed as inhibitors | HEK293T ELG1-luciferase reporter, luminescence, 16 h; DNA damage induced by 5-fluorouridine | AID 504467; also: potency is read from the fitted curve at half-maximal effect; nearly all actives have a fitted effect of over 55% in size
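Overnight (16 hr) co-exposure of 2,000 cells/well to 5-fluorouridine and compound at 37 °C preceded detection. Luciferase was quantified via ONE-Glo luminescence; loss of signal denotes inhibition.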
Coupling enz: inhibits coupling enzyme system, counter-screen for aldolase hits; coupling enzyme system counterscreen, AmpLite Red fluorescence; activity change, negative = inhibition, % at 58.2 µM, hits read low; 0.67% of 290,000 active; in the data active = activity change below about -30%
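Counterscreen lacking aldolase: glyceraldehyde-3-phosphate coupling-enzyme reagent preincubated 10 min at RT with compound (at 57.5 uM final), then substrate/coupling system with AmpLite Red added; fluorescence read at 525/598 nm after 20 min RT.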
TSHR antag: human thyrotropin receptor antagonism. P16473. TSHR-expressing cells, TSH-stimulated cAMP HTRF, 2 h; active compounds read low. activity change, negative = inhibition, % at 11.5 µM. 0.2% of 330,000 active. AID 504810;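 active = activity change below a set negative limit, meaning inhibition stronger than a set level, cut at about -70% in these data; inconclusive = activity change between two set negative limits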
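TSHR-expressing cells, 200/well, pre-treated with compound, then stimulated with EC80 TSH (4nM final) for 2 hours at 37 deg C. cAMP measured by competitive HTRF: anti-cAMP cryptate antibody in lysis buffer plus cAMP-d2, read after 30 minutes at room temperature.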
Numbers without * were called inactive; ? = inconclusive; . = no result given; [ ] = dose if it differs, or a comment. Unless noted, calls follow the shape of the dose curve; as a rule, active = well fitted curve in the direction sought with a large enough effect; inconclusive = small, poorly fitted or top-dose-only effect, or another doubt; inactive = no such curve, though single readings can be large; an effect the other way counts as inactive or inconclusive. % is scaled to controls: 0 for no effect and ±100 for the full control effect.

SMILES | RORgamma inh | Gal4-VP16 FLuc | ELG1 repair inh | Coupling enz | TSHR antag
CC(=O)CSc1nc2cc3c(cc2cc1C#N)OCCO3 | 42% | -5%[10 µM] | ? | -43* | -48
C[C@H]1COC(=O)[C@H]2CCCN2C(=O)[C@@H](C)COC(=O)[C@H](Cc2ccccc2)NC1=O | 3%[10 µM] | 7%[10 µM] | . | 0 | .
Cc1ccc(-c2csc3ncnc(-n4cnc5ccccc54)c23)cc1 | ? | ? | 10µM* | 8 | -8
COc1ccc(NC(=O)NCCC2=CCCCC2)cc1 | -1% | -5% | ? | 0 | 3
O=C(CNC(=O)c1ccc(Br)o1)NCC1COc2ccccc2O1 (stereo not given) | . | . | 0% | . | .
COc1ccc(-n2c(C)nc3cc(C(=O)NCCN4CCOCC4)ccc32)cc1 | 1% | 6% | -13% | 2 | -12
CCNc1nc(NCC)nc(N(CC)C(N)=S)n1 | 5µM* | ? | ? | -1 | -5
CC1(C)C2CC=C(/C=N/NC(=S)NCCc3ccccc3)C1C2 (stereo not given) | 2µM* | 7.1µM* | ? | -1 | 1
Cc1cc(C)c2c(=O)n(CC(=O)N3CCC(Cc4ccccc4)CC3)sc2n1 | ? | 4µM* | 5% | 4 | -3
CC1CCCCC1NC(=O)CCCCn1c(=O)[nH]c2ccsc2c1=O (stereo not given) | -14% | 1% | -2% | 2 | 7
COc1ccc(C(=O)CC(Nc2ccc([N+](=O)[O-])cc2)c2ccc(Cl)cc2)cc1 (stereo not given) | ? | 3%[0.365 µM] | 16µM* | -1 | -8
Oc1ccc(/C=N/n2cc(-c3ccccc3)[nH]c2=S)cc1 | 7.9µM* | 0% | 15% | 0 | 3
CNC(=S)Nc1ccc(C23CC4CC(CC(C4)C2)C3)cc1 | 1.6µM* | 1.3µM* | 5% | 3 | 27
c1ccc2nc(SCc3cn4ccccc4n3)cnc2c1 | ? | ? | ? | -1 | 7
O=C(CCCN1C(=O)/C(=C/c2ccccc2Cl)SC1=S)NNC(=O)c1ccccc1 | 3.2µM* | 7.1µM* | -16% | -1 | -2
O=C(Nc1ccc(S(=O)(=O)N2CCCCC2)cc1)c1ccc(CN2CCc3ccccc3C2)cc1 | ? | 4.5µM* | 12% | -8 | -46
CCCc1nnc(SCC(=O)Nc2nnc(CC)s2)n1CC1CCCO1 (stereo not given) | 0% | 2% | -2% | 1 | -3
O=C(CCCN1C(=O)S/C(=C\c2ccccc2)C1=O)NNC(=O)c1ccccc1O | 0.45µM* | 2.5µM* | ? | 1 | -10
CCc1nn(CC(=O)NCCCN2CCN(CC)CC2)c(=O)c2cc3occc3n12 | -29% | -4% | 22% | . | 3
CC(C)Oc1ccc(C2C(C#N)=C(N)Oc3c2oc(CO)cc3=O)cc1 (stereo not given) | -20% | 13% | 7% | -3 | 2
COc1ccc(NC(=O)CSc2nnc(C)n2N)cc1S(=O)(=O)N1CCCCC1 | . | . | 27% | . | -5
O=C(/C=C/c1ccc(Cl)cc1)NC(=S)Nc1ccc(N2CCOCC2)c(Cl)c1 | ? | 5.6µM* | ? | 4 | -6
CC(=O)OCC1OC(c2ccc3c(c2)OCO3)C=CC1OC(C)=O (stereo not given) | -7%[10 µM] | -2%[10 µM] | . | 0 | .
Cc1cc(Cl)c(S(=O)(=O)N2CCN(c3ccccn3)CC2)cc1OCC(=O)NC1CCCCC1 | 36% | -13% | 21µM* | 3 | -7
CCOc1cccc(C(=O)NC(=S)Nc2ccc3c(c2)OCCO3)c1 | 7.9µM* | 1% | ? | 0 | 7
SMILES | RORgamma inh | Gal4-VP16 FLuc | ELG1 repair inh | Coupling enz | TSHR antag
Cc1cccc(-c2nnc(NC(=O)c3ccc(Cl)cc3)o2)c1 | 1.4µM* | 1.4µM* | -6% | -2 | -15
CCOC(=O)c1c(S(=O)(=O)NCC(=O)Nc2cccc(F)c2)c(C)n(C)c1C | -3% | 6% | 5% | . | 2
O=c1oc(C2(O)CCCCC2)cc2ccc(/C=C/c3ccc(F)cc3)cc12 | . | . | 4% | . | -79*
O=C(COc1ccccc1Cl)Nc1ccccc1C(=O)N1CCCCC1 | 19% | 0% | ? | . | -2
COc1ccc(-c2c(C)nn3c(C)cc(C)nc23)cc1 | 1% | 8% | -17% | 1 | -9
COc1ccc(N(CC(=O)N2CCOCC2)S(C)(=O)=O)cc1OC | 6% | -2% | -4% | -1 | -3
CCN(CC)S(=O)(=O)c1ccc(OC(C)C)c(NC(=O)c2c3c(nc4ccccc24)CCN(Cc2ccccc2)C3)c1 | 25% | 5% | 5.8µM* | 3 | -4
COC(=O)Cn1c(N)[n+](Cc2ccccc2)c2ccccc21 | . | . | 0% | . | 11
O=C(NCC1CCCO1)c1ccc(NC(=O)c2cc(F)c(F)cc2Cl)cc1 (stereo not given) | ? | 2% | ? | 2 | 13
S=c1[nH]c(-c2ccccc2)cn1/N=C/c1ccccc1Br | 1µM* | ? | 6% | -5 | 1
CCc1cc(-c2oncc2-c2ccc(OC)cc2)c(O)cc1OC | ? | 14µM* | . | -7 | .
CCCNC(=O)CSc1nc(COc2ccccc2)nc2ccccc12 | 20% | 1% | 6% | 1 | -8
C[Se]CC[C@H](N)C(=O)O | 30% | 0% | . | . | .
Cc1nc2ccccc2c(=O)n1/N=C/c1c(O)ccc2ccccc12 | 13µM* | ? | ? | -18 | -1
COC(=O)CSc1nnc([C@H](CC(C)C)NC(=O)OC(C)(C)C)o1 | -8% | -2% | 1% | -3 | 2
Cn1c(=O)c2cc(NCc3ccccc3)nnc2n(C)c1=O | -41% | -23% | -17% | -59* | -2
CSCC[C@H](NC(=O)[C@H](Cc1ccccc1)n1c(=O)[nH]c2ccccc2c1=O)C(=O)N1CCC(C(=O)O)CC1 | -12% | -3% | 9% | 1 | 20
O=C1CCCc2c1cc(C(=O)Nc1ccc(Br)cn1)c(=O)n2-c1ccccc1 | -1% | -1% | -1% | -51* | 3
O=C1NC[C@H](c2ccccc2)OC(=O)[C@@H](Cc2ccc(F)cc2)CC/C=C/C[C@@H]1CC(=O)N(CCO)Cc1ccccc1 | . | . | 23µM* | . | -9
COc1cc(-c2nc(-c3ccc(NC(=O)c4ccc(Br)o4)cc3)no2)cc(OC)c1OC | 37% | 2% | 10µM* | -2 | -24
Cc1nc2ccccn2c1C(=O)N/N=C/c1ccccc1 | 1% | -4% | -1% | 3 | 6
COc1c(C)cccc1C(=O)Nc1ccc(N2CCN(C(=O)c3ccccc3C)CC2)cc1 | ? | ? | 10µM* | . | -11
Cc1[nH]c2ccccc2c1CC#N | -1% | 9% | 15% | -1 | 8
CCCn1c(/C=C/c2ccccc2)nc2ccccc21 | 5.6µM* | ? | ? | -16 | 6
COCCN(C(=S)Nc1cccc(C)c1)C(C)c1cccnc1 (stereo not given) | 11µM* | -4% | 12% | -4 | 1
CCOC(=O)c1[nH]c2ccc(F)cc2c1NC(=O)CN1CCN(C/C=C/c2ccccc2)CC1 | ? | ? | ? | -2 | 1
CCCC(=O)NC(=S)Nc1ccc(C(C)=O)cc1 | 16µM* | ? | ? | 4 | 2
